# Mtb FBA inh = Mtb fructose-bisphosphate aldolase inhibition. P9WQA3. purified M. tuberculosis FBA, fluorescence read-out. inhibition, % at 1 µM. actives 2.3% (n = 360,000). AID 588726; in the data active = inhibition above about 27%;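 also: 0% = vehicle and 100% = reference inhibitor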
# Target sequence (P9WQA3 whole entry, looked up): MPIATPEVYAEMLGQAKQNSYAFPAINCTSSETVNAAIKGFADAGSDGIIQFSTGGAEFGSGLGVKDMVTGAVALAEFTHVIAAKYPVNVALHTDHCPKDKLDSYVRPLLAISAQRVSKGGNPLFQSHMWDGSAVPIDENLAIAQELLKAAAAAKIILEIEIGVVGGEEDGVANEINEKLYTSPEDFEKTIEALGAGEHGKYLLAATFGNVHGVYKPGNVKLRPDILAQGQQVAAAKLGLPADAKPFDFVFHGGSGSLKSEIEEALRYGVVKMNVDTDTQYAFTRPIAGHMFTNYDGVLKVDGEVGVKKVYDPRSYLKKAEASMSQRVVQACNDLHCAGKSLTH
# MazEF act = increases E. coli MazEF RNase cleavage of RNA; FAM/BHQ RNA-DNA oligo cleavage fluorescence, 5 h; AID 504720; activation, % at 20 µM; P0AE70; actives 0.32% (n = 350,000); in the data active = activation above about 50%
# Target sequence (P0AE70 whole entry, looked up): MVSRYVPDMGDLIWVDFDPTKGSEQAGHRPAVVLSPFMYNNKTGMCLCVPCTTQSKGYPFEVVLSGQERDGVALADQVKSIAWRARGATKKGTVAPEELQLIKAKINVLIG
# Mtb bLac sens = beta-lactam sensitization of Mtb H37Rv. M. tuberculosis H37Rv growth with meropenem, percent inhibition. inhibition, % at 25 µM. actives 0.27% (n = 330,000). AID 434955; call rule not given here;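 also: growth measured after seven days incubation then overnight dye step; 0% = bacteria only wells and 100% = bacteria with antibiotic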
# CCHFV vOTU inh = blocks the CCHF virus ovarian tumor domain protease | CCHFV vOTU protease, Pep-AMC fluorescence | inhibition, % at 11.5 µM | actives 0.55% (n = 370,000) | AID 651958; also: 0% = vehicle wells with enzyme and 100% = no enzyme wells
# GDH-TPI counter = counter-screen for M. tuberculosis FBA inhibitors: GDH-TPI coupled enzymes; inhibition, % at 4.8 µM; GDH-TPI coupled enzyme counterscreen, NADH absorbance; actives 1.2% (n = 360,000);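 also: 0% = DMSO wells and 100% = wells lacking the enzyme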
# Starred values were filed as active, the others as inactive; ? = inconclusive; · = no result given; + = active, no number. The list is not random: actives were taken first. Their share in the collection is about 4%. Rule as the data show it, unless noted: active = inhibition above about 30%; inactive = the rest.
SMILES,Mtb FBA inh,MazEF act,Mtb bLac sens,CCHFV vOTU inh,GDH-TPI counter
CCOc1ccc2c(C)c(C(=O)O)oc2c1OCC,155.9*,-16.7,-4.8,-38.8,3.8
COC(=O)[C@]12C=CCN1[C@@H](c1ccc(OC)c(OC)c1)c1c(c3ccccc3n1S(=O)(=O)c1ccc(C)cc1)C2,·,·,·,6.6,·
COc1ccc(C(=O)N/N=C\C(C)=C\c2ccccc2)cc1OC,-5.7,-2.1,-1.8,-2.9,51.0*
CCCCOc1ccc(C(=O)Nc2ccc(S(=O)(=O)Nc3cc(C)on3)cc2)cc1OC,2.2,56.5*,8.7,2.9,6.3
Cc1cc(Nc2cccc(F)c2)n2c(n1)nc1ccccc12,3.2,57.5*,5.0,-14.5,7.4
O=C(CCCSc1nc(-c2ccco2)cc(C(F)(F)F)n1)NCc1cccs1,-3.7,-11.0,1.6,7.9,10.4
COC(=O)[C@]12C[C@H](CC(=O)NCc3ccc(C)o3)C(=O)N(Cc3ccccc3)C1=C[C@H](C(C)(C)C)O[C@@H]2C,·,·,·,29.0,·
CN(CCOC(=O)c1cc2ccccc2o1)C1CN(Cc2cn(Cc3ccc([N+](=O)[O-])cc3)nn2)S(=O)(=O)C1 (centres undefined),·,·,·,2.2,·
Cc1c(C)c2ccc(OCC(=O)N3CC[C@@]4(O)CCCC[C@H]4C3)cc2oc1=O,86.6*,-6.3,-6.9,-33.4,8.8
O=c1c2cc(N3CCOCC3)ccc2[nH]c(=S)n1CCCN1CCCCC1,3.9,7.7,?,-9.8,30.6*
COC(=O)c1ccc(-c2ccc(/C=N/N3C(=O)C4C5C=CC(C6CC56)C4C3=O)o2)cc1 (centres undefined),4.3,-0.7,28.5,8.6,34.4*
Cc1ccc(S(=O)(=O)Oc2cccc(/C=N/Nc3ccc(C(=O)O)cc3)c2)cc1,3.0,-4.9,15.8,11.8,31.4*
O=S(=O)(c1ccc(N2CCC(c3ccc(Cl)cc3)=N2)cc1)N(CCO)CCO,+,2.7,-17.1,-314.5,31.8*
COC(=O)C[C@H]1CC[C@H]2[C@H](COc3ccc(NC(=O)c4ccccc4F)cc3C(=O)N2C)O1,·,·,·,2.1,·
COc1cccc(CN2CC(C(=O)N(C)CCCC3CCCC3)CCC2=O)c1 (centres undefined),0.6,-2.6,1.6,6.9,7.7
COc1ccc(C(=O)CC(=O)c2ccccc2O)cc1,171.1*,11.5,11.3,-135.1,3.7
Fc1ccc(-c2ccc(/C=N/n3cnnc3)o2)cc1,4.2,5.0,12.3,20.8,40.6*
Oc1ccc(N=Cc2ccc(-c3cccs3)s2)cc1,+,12.3,8.0,-310.9,34.9*
O=C1CCc2cc(S(=O)(=O)N3CCN(c4ccccc4Cl)CC3)ccc2N1,·,·,·,6.5,·
Clc1ccc(-c2nnc3n2N=C(c2ccc(-c4ccccc4)cc2)CS3)c(Cl)c1,·,·,·,7.9,·
S=c1[nH]nc(-c2cc3c(s2)-c2ccccc2CC3)o1,+,-8.5,44.3,-146.4,21.7
CCCCOC(=O)Cn1c2ccc(OC)cc2c2nc3ccccc3nc21,-0.2,215.0*,3.0,-8.0,5.2
CCOC(=O)c1ccc(-c2ccc(/C=C(\C#N)C(=O)NCC3CCCO3)o2)cc1 (centres undefined),-1.4,-3.1,1.6,-7.0,33.9*
CN1CC=C(c2ccccc2)N(c2ccc(Br)cc2)C1=O,·,·,·,0.1,·
Cc1oc(-c2ccc(F)cc2)nc1CN1CCCC(C(=O)N2CCOCC2)C1 (centres undefined),-3.3,1.7,·,16.7,1.2
SMILES,Mtb FBA inh,MazEF act,Mtb bLac sens,CCHFV vOTU inh,GDH-TPI counter
CCn1c(=S)sc2c(=O)n(-c3ccccc3)c(=S)[nH]c21,-0.4,-5.9,8.6,-5.7,35.4*
CC1(CC(=O)O)C(=O)N=C2C=CC=CN21 (centres undefined),166.6*,1.2,·,-109.4,1.5
Cc1cc(-c2ccc(/C=N/n3cnnc3)o2)c(C)c([N+](=O)[O-])c1,0.1,3.6,0.0,-2.2,23.6
Cc1ccccc1Cn1cccc1/C=C1/C(=N)N2C=CSC2=NC1=O,1.6,163.6*,-7.0,-1.8,12.5
CN(C)c1ccc(Cc2cc3c(O)ccc(O)c3cc(Cc3ccc(N(C)C)cc3)c2=O)cc1,-3.2,-21.3,·,33.9*,15.5
Fc1ccc(-c2ccc(/C=N\n3cnnc3)o2)cc1Cl,3.6,-5.6,4.0,5.0,41.9*
NC1=[N+](Cc2ccccc2)C[C@H]2C(=C3CCCC[C@H]3n3c(=O)n(-c4ccccc4)c(=O)n32)N1,·,·,·,-7.3,·
CN1CCN(C(=O)c2ccc(-c3cnc4cccnn34)cc2)CC1,+,·,·,-136.2,3.5
CN(C)c1ccc(C(=O)c2ccc(O)cc2O)cc1,-2.5,5.4,-1.1,3.9,19.5
CCOC(=O)c1cc2c(=O)n3ccccc3nc2n(CCOC)c1=NC(=O)c1ccncc1,185.9*,0.4,4.7,-155.5,9.9
CC(=O)N(Cc1ccccc1)c1nccs1,·,·,·,1.4,·
Cc1ccc(CN2CCSc3ccc(C(=O)NCCCN4CCN(C)CC4)cc32)cc1,160.8*,35.3,1.1,-171.5,5.1
CC(C)n1nnnc1C1(C)CSCC(=O)N1Cc1cccc(F)c1 (centres undefined),·,·,·,-0.8,·
COc1ccc(OC)c(NCc2nnc(-c3ccccc3)o2)c1,-1.1,7.9,7.2,17.9,-12.9
CCCC[C@H]1C2CC(OC(=O)Nc3cccc(Cl)c3)C(C2)[C@H]2CCCCN21 (some centres undefined),·,·,·,3.7,·
CC1(C)CC(=O)C2=C(C1)Nc1ccccc1NC2c1ccc(F)cc1 (centres undefined),-0.3,5.3,-0.7,3.5,27.4
COc1ccc(C2CC(=O)C3=C(C2)Nc2ccccc2N(C(=O)CCC(=O)O)C3c2ccc(F)cc2)cc1 (centres undefined),18.7,-3.3,-6.6,6.0,50.0*
Cc1ccc(-c2nc(SCC(=O)c3c(N)n(C)c(=O)n(C)c3=O)n[nH]2)cc1,5.9,10.7,-3.4,-4.4,0.3
C=CCOC(=O)N[C@H](c1ccc(-c2ccccc2)cc1)[C@H](C)/C=C/CC(=O)OC,·,·,·,10.7,·
CCc1ccc(NC(=O)N2CCN(C(=O)C3CCCO3)CC2)cc1 (centres undefined),1.4,5.4,-5.5,11.8,-3.1
NC(=O)c1ccccc1N=Cc1cccnc1,19.6,-3.4,-3.5,-9.7,-0.4
COc1ccc(/C=N/NC(=O)CC(=O)NCc2cccnc2)c(OC)c1,-1.6,2.7,-3.5,22.3,17.7
COc1ccc(C(=O)CSc2nnc(-c3n[nH]c4c3CCC4)n2N)cc1OC,·,·,·,3.0,·
O=C(O)c1ccc(Cl)c(NCc2cccs2)c1,0.5,-4.3,-7.9,-9.7,-2.3
CC(NCc1ccco1)C(=O)N1CCN(c2ccc(F)cc2)CC1 (centres undefined),·,·,·,10.2,·
O=C(N/N=C/c1ccc[nH]1)c1sc2ccccc2c1Cl,-3.7,11.7,95.8,-2.2,37.5*
COc1ccc(OC)c(-c2nnc3n2N=C(c2ccc(OC)c(OC)c2)CS3)c1,2.4,4.0,7.2,18.1,34.5*
O=C(CCSc1nc(-c2ccco2)cc(C(F)(F)F)n1)NCC1CCCO1 (centres undefined),-0.7,1.3,-13.4,4.1,32.9*
CCOc1cc(-c2nc3ccccc3s2)ccc1O,+,4.2,95.9,-46.0,27.8

# Compound activity (PubChem BioAssay)
